From PubChem
An excerpt weighted towards active compounds, which were near 7.5% of everything screened.
NPC1 promoter act = activators of NPC1 promoter; hit rate 2.4% among 320,000; Huh7 NPC1 promoter luciferase reporter, 24 h; Potency, µM (series often up to 9.22 µM), inactives show at the top dose activation, actives largely listed as activators; note: % of control where 0% means no effect; nearly all actives have a fitted effect of over 60% in size
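NPC1 promoter–luciferase Huh7 cells; 24 h compound; luminescence.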
KinaseGlo FLuc = counter-screen: inhibitors of Kinase-Glo firefly luciferase | Q27757 | Kinase-Glo luciferase, ATP luminescence, 8 min | Potency, µM (doses to about 38.3 µM), for the others: at the top dose activity change, negative = inhibition, most hits filed as inhibitors | hit rate 0.28% among 200,000 | AID 1379; note: % is set by controls: 0 for no effect and ±100 for the full control effect; nearly all actives have a fitted effect of over 60% in size
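Luminescence was the read-out, taken after 8-minute incubation at ambient temperature. Luciferase turned over luciferin with 10 uM ATP in imidazole pH 7.2 buffer containing KCl, MgCl2, Tween 20 and BSA.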
ELG1 genotoxic = inducers of genotoxicity in HEK293T ELG1-luciferase cells; HEK293T ELG1-luciferase reporter, luminescence, 16 h; Potency, µM (top dose mostly 46 µM), for inactives: at the highest dose activity change, positive = activation, most hits filed as activators; hit rate 1.3% among 330,000; note: % of control where 0% means no effect; nearly all actives have a fitted effect of over 60% in size
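Luminescence read-out: rising ELG1-luciferase signal, reflecting elevated ELG1 protein under genetic stress, flags genotoxic compounds. Cells were treated for 16 hr at 37 °C before ONE-Glo detection.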
SMN2 splice enh = enhancers of SMN2 splice variant expression. HEK293 SMN2-luciferase splicing reporter, luminescence, 30-36 h. Potency, µM (doses to about 46.1 µM), for the others: top-dose activity change, positive = activation, most hits filed as activators. hit rate 2.8% among 210,000; note: % of control where 0% means no effect; nearly all actives have a fitted effect of over 55% in size
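HEK293 cells carry an SMN2 minigene-luciferase reporter in which exon 7 inclusion puts luciferase in frame. Cells were seeded at 2000 cells/well, attached for 10-12 hours, then exposed to compounds for 30-36 hours at 37C before ONE-Glo luminescence.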
FLuc counter = firefly luciferase modulation, counter-screen for miR-21 project. P08659. hit rate 6.9% among 360,000. purified FLuc, Km substrates, luminescence inhibition. Potency, µM (highest dose often 57.5 µM), without a hit: top-dose activity change, negative = inhibition, most hits filed as inhibitors. AID 588342;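 note: plate controls were vehicle for no effect and reference inhibitor for full effect; nearly all actives have a fitted effect of over 55% in size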
Target sequence (P08659 whole entry, looked up): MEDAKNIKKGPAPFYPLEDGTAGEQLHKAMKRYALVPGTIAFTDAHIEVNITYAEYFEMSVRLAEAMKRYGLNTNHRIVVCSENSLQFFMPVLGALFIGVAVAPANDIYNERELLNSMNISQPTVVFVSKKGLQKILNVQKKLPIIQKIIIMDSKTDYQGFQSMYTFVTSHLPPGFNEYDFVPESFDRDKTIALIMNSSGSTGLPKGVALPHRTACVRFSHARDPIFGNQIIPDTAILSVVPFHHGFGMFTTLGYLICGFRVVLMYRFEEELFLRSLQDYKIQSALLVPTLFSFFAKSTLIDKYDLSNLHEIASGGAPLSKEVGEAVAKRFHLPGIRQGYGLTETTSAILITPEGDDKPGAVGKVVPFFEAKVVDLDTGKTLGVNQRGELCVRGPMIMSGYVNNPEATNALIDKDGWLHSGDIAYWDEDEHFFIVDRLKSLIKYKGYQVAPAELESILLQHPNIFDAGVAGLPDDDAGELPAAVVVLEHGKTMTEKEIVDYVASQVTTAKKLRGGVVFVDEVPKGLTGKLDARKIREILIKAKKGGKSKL
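Biochemical qHTS of compounds, final roughly 60 µM downward over six points, against 10 nM purified firefly luciferase using Km concentrations of substrates (10 uM D-luciferin, 10 uM ATP) in Tris acetate pH 7.5 buffer; luminescence output.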
Rab9 promoter act = activates the Rab9 promoter; Potency, µM (titrated, usually from 9.22 µM), for inactives: top-dose activation, negative = inhibition, actives largely listed as activators; Huh7 Rab9 promoter-luciferase reporter, luminescence, 24 h; AID 485297; hit rate 2.8% among 320,000; note: % of control where 0% means no effect; nearly all actives have a fitted effect of over 60% in size
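Luminescence read-out: Huh7 cells stably expressing Rab9-luciferase, treated 24 h with compound at 37 °C, then lysed with luciferase reagent for 10 min at ambient before reading.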
Active calls of the source: *; ? = inconclusive; . = no result given; [ ] = remark or other dose. Calls come from the whole dose curve; as a rule, active = well fitted curve in the direction sought with a large enough effect; inconclusive = small, poorly fitted or top-dose-only effect, or another doubt; inactive = no such curve, though single readings can be large; an effect the other way counts as inactive or inconclusive. Potency is the fitted concentration of half-maximal effect.

SMILES | NPC1 promoter act | KinaseGlo FLuc | ELG1 genotoxic | SMN2 splice enh | FLuc counter | Rab9 promoter act
CC(C)Cc1nnc(NC(=O)CCC(=O)NCCc2ccc(Cl)cc2)s1 | 1% | . | -2% | . | 1% | -7%
Cc1c(C(=O)O)sc2nc(/C=C/c3cccc(O)c3)[nH]c(=O)c12 | -12% | . | 0% | . | 17µM* | -7%[1.84 µM]
C=CCNC(=O)c1onc(CSc2cc(C)ccc2C)c1C(=O)O | -4% | -1% | -4% | 32µM* | -12% | -3%
CCOc1ncccc1C(=O)OCC(=O)c1cc(OC)ccc1OC | -1% | -1% | 0% | 0% | -7% | 1%
O=C(Nc1ccc(Cl)cc1)N1CCOC12CCC1(CC2)OCCO1 | 3% | -1% | -1% | 8% | 17µM* | 16%
Cc1cc(C)nc(Nc2ccc(N3CCOCC3)cc2)n1 | 17% | -2% | 12% | -3% | ? | 10%
CCOc1ccccc1C(=O)N1CCCCC1CCN1CCOCC1 (stereo not given) | . | . | . | 8% | 0% | .
O=C(O)COc1ccc(/C=N/NC(=O)c2cn(-c3ccccc3)nc2-c2ccccc2)cc1 | 0% | . | 3% | . | 4.8µM* | -1%
O=C(O)Cc1sc(Nc2ccc(Cl)cc2)nc1-c1cccs1 | ? | -7% | ? | 14µM* | 13µM* | 3.5µM*
CCOC(=O)c1c(/N=C/N(C)C)sc(/C=N/Nc2ccccc2)c1-c1ccccc1 | 5% | -4% | 2% | 3% | -4% | 0%
O=C(CC1SC(=O)NC1=O)Oc1ccc(/C=N/NC(=O)c2ccccc2O)cc1 (stereo not given) | 3% | . | 9% | . | 17µM* | 17%
O=C(Nc1ccncc1)c1ccc2ccccc2c1 | ? | -1% | 15% | . | 17µM* | 3.5µM*
C/C(=N\OCc1ccc(C#N)cc1)c1ccccc1 | ? | -12% | 18µM* | 16µM* | 11µM* | 3.2µM*
Cc1sc(N/N=C/c2cccnc2)nc1-c1ccccc1 | -2% | -10% | -1% | ? | 17µM* | 4%
COc1ccccc1CNC(=O)CSc1ncc(S(=O)(=O)c2ccc(C)c(Cl)c2)c(=O)[nH]1 | . | . | . | . | 13µM* | .
CCOc1ccc(C(=O)Nc2ccc(C(=O)OCc3cc(=O)n4c(C)csc4n3)cc2)cc1 | . | . | . | . | -10% | .
Cc1ccc(C)c(-n2c(N)c(C#N)c3nc4ccccc4nc32)c1 | . | . | . | 0% | -3% | .
O=C(Nc1cccnc1)c1cc2cc(Br)ccc2o1 | 2.5µM* | . | 5.2µM* | . | 1.2µM* | ?
CC(=O)OCC1OC(Oc2cc(OC(C)=O)c3c(=O)cc(-c4ccc(OC(C)=O)c(OC(C)=O)c4)oc3c2)C(OC(C)=O)C(OC(C)=O)C1OC(C)=O (stereo not given) | . | -2% | . | . | . | .
COc1cc2oc(=O)c(CC(=O)N3CCCCC3)c(C)c2cc1OC | . | . | . | -8% | -5% | .
CN(c1ccccc1)S(=O)(=O)c1nnc(NC(=O)c2ccccc2)s1 | . | . | . | . | 0.19µM* | .
COc1ccc(CCNC(=O)c2cn(C)c3ccc(S(=O)(=O)N(C)C)cc3c2=O)cc1OC | . | . | . | -2% | -9% | .
Cc1ccc(CNc2ccc(N3CCOCC3)cc2)s1 | 2.5µM* | -11% | 4.1µM* | 18µM* | 0.95µM* | 3.5µM*
Cc1cccc(Nc2cc(C)nc3nc(-c4ccccc4)nn23)c1 | . | . | . | -6% | -8% | .
O=C(CCN1C(=O)c2ccccc2C1=O)Nc1ccc(-c2nc3ccccc3s2)cc1 | 1.3µM* | . | 10µM* | . | ? | 0.4µM*
CCOC(=O)c1c(C)[nH]c(C)c1C(=O)COC(=O)c1nc2nccc(C)n2n1 | -7% | 2% | 0% | 17% | -1% | 1%
O=C(N/N=C\c1cccnc1)c1ccccc1O | 28% | . | ? | . | 7.6µM* | ?
Nc1c(C(=O)Nc2ccc3c(c2)OCCO3)nnn1Cc1cccc(Cl)c1 | ? | . | 12% | . | ? | ?
COc1ccc(N2C(=O)C(CC(N)=O)N(NC(=O)CCc3ccccc3)C2=O)cc1 (stereo not given) | 7% | -2% | 1% | 20% | -7% | 1%
